# Source: PubChem BioAssay
# Epigenetic reg = Quantitative High-Throughput Screen for Regulators of Epigenetic Control; actives 0.2% (n = 280,000); Potency, µM (top dose mostly 53.9 µM), for inactives: at the top dose GFP activation, actives largely listed as activators; murine LDR cells, GFP reporter derepression, 30 h; AID 1865, 2009; also: % of control where 0% means no effect; nearly all actives have a fitted effect of over 60% in size
#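 Readout is the number of GFP-expressing murine LDR cells, counted by cytometry following washing. Cells were treated with compound for 30 h at 37 C; the stably integrated CMV-GFP locus is normally silent.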
# Gal4-VP16 FLuc = VP16 counterscreen qHTS for inhibitors of ROR gamma transcriptional activity; Potency, µM (titrated, usually from 53.6 µM), without a hit: top-dose activity, negative = inhibition, actives largely listed as inhibitors; AID 2546, 2010; actives 3.5% (n = 310,000); Drosophila S2 Gal4-VP16 UAS-luciferase, luminescence, 20 h;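 also: Gal4-VP16 expression switched on by copper sulfate through the metallothionein promoter; % is scaled to controls: 0 for no effect and ±100 for the full control effect; nearly all actives have a fitted effect of over 50% in size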
# PINK1 modulator = A Quantitative High throughput Screen to Identify Chemical Modulators of PINK1 Expression. actives 0.2% (n = 410,000). AID 624263, 2012. PINK1 immunofluorescence, high-content cytometry, 24 h. Potency, µM (doses to about 76.6 µM), for the others: at the top dose activation (PINK1 increase), usual class: activators; active = well fitted activation curve with a large enough effect; inconclusive = small, poorly fitted or top-dose-only effect; cell line not stated here; also: % of control where 0% means no effect; nearly all actives have a fitted effect of over 65% in size
#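 Fluorescence from anti-PINK1 antibody, together with nuclear and cell stains, was scanned on a laser-scanning cytometer. Before staining, stable-line cells were incubated 24 hours with compounds at 5 concentrations; primary antibody 12 h at 10 degrees C.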
# ClpP mod = qHTS Assay for Activators of ClpP. purified B. subtilis ClpP, FRET peptide cleavage, 20 min. actives 1.9% (n = 340,000). ATP-dependent Clp protease proteolytic subunit (Bacillus subtilis (strain 168)), P80244. Potency, µM (highest dose often 57.5 µM), for the others: at the top dose activity change, negative = active; active = well fitted falling curve with a large enough effect; inconclusive = small, poorly fitted or top-dose-only effect; inactive = no such curve, though single readings can be large or run the other way; also: the source files actives as falling curves though it sought activators and does not explain the sign; nearly all actives have a fitted effect of over 65% in size
#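 ClpP 10 microg/mL final, pH 8 Tris/KCl buffer with BSA, glycerol, Tween-20; compound pinned in; FRET-FV substrate; RT 20 min; Ex320/Em430; ΔFRET vs ADEP 5.8 microM, DMSO, no enzyme.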
# RORg inh = qHTS for inhibitors of ROR gamma transcriptional activity. Potency, µM (titrated, usually from 53.6 µM), for inactives: at the top dose activity change, negative = inhibition, hits mostly inhibitors. Nuclear receptor ROR-gamma (Mus musculus), P51450. actives 5.4% (n = 310,000). Drosophila S2 Gal4-RORgamma UAS-luciferase reporter, 20 h; also: % is scaled to controls: 0 for no effect and ±100 for the full control effect; nearly all actives have a fitted effect of over 60% in size
# Target sequence (P51450 whole entry, looked up, the tested form may be a part): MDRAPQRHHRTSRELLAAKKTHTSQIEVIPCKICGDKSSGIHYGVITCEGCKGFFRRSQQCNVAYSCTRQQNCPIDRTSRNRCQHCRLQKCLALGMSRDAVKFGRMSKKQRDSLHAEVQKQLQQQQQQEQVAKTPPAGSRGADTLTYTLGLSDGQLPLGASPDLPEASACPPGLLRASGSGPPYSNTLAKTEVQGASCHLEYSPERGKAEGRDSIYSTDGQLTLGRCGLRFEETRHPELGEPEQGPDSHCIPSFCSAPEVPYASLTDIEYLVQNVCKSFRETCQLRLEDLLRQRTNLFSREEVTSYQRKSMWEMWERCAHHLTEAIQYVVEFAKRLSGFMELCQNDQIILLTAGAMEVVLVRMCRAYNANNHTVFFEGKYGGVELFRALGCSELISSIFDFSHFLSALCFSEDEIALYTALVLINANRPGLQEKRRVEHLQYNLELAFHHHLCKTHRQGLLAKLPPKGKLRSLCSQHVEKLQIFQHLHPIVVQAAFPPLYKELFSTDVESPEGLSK
#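 Drosophila Schneider cells stably carrying a metallothionein-driven Gal4 DBD–ROR gamma fusion and a UAS-Photinus luciferase reporter were exposed to compound for 1 hr, then induced with copper sulfate (700 uM final) for 20 hr at ambient temperature before luminescence reading.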
# Sfp inh = qHTS Assay for Inhibitors of Bacillus subtilis Sfp phosphopantetheinyl transferase (PPTase); 4'-phosphopantetheinyl transferase ffp (Bacillus subtilis), Q9F4F7; Biochemical Sfp PPTase activity, qHTS; Potency, µM, inactives show largest response in the series, negative = inhibition, most hits filed as inhibitors; actives 3.5% (n = 310,000);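 also: the enzyme is Sfp with the accession as filed and its product quenches rhodamine fluorescence; 0% = enzyme reaction without inhibitor and -100% = no enzyme wells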
#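 With Hepes-Na pH 7.6 buffer containing 10 mM MgCl2, Sfp (15 nM) modified BHQ-2-YbbR (12.5 uM) using rhodamine-CoA (5 uM). Two reads 30 minutes apart at 525/598 nm yielded each well's rate.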
# Starred values were filed as active, the others as inactive; ? = inconclusive; . = not tested or not shown; [ ] = another dose, or the depositor's remark. This is a sample that favours compounds with a hit; in the whole collection about 8.1% have one here. Unless noted, calls follow the shape of the dose curve; as a rule, active = well fitted curve in the direction sought with a large enough effect; inconclusive = small, poorly fitted or top-dose-only effect, or another doubt; inactive = no such curve, though single readings can be large; an effect the other way counts as inactive or inconclusive. Potency is read from the fitted curve at half-maximal effect.
SMILES,Epigenetic reg,Gal4-VP16 FLuc,PINK1 modulator,ClpP mod,RORg inh,Sfp inh
Cc1cc(C2CCCCC2)n(O)c(=O)c1,?,2.2µM*,0%,-3%,2µM*,5%
C/C(O)=C(\C#N)c1nc2ccccc2[nH]1,0%,14µM*,2%,0%,?,3%
O=C(COC(=O)C(c1ccccc1)c1ccccc1)NCc1ccco1,2%,18µM*,3%,-1%,?,-14%
Cc1ccc(-c2nc(SCC(=O)N3CCc4ccccc43)c3c(=O)n(C)c(=O)n(C)c3n2)cc1,-4%,.,2%,0%,.,.
CCCC(=O)Nc1nnc(S(=O)(=O)N(C)Cc2ccco2)s1,.,-5%,1%,.,13%,45µM*
Cc1[nH]c2ccccc2c1C(c1ccccn1)N1CCCC1 (centres undefined),1%,-2%,2%,.,-26%,-3%
CC1=NN(C(=O)CCc2ccccc2)C(O)(c2ccncc2)C1 (centres undefined),3%,?,-1%,-3%,1.8µM*,22%
O=C1Nc2ccccc2/C1=C\C(=O)c1ccccc1,.,?,-4%,1%,13µM*,?
COc1ccc2c(CNC3CCCC3)c(C(=O)O)n(Cc3ccccc3C)c2c1,-4%,.,-1%,?,.,.
CCN1CCCc2cc(CN(CCN3CCOCC3)C(=S)Nc3cc(F)cc(F)c3)ccc21,-2%,1%[10 µM],0%,1%,7.1µM*,12%
CC(=O)c1c(N=CN(C)C)nc(C)nc1-c1ccccc1,0%,1%,-1%,-2%,0%,15%
COc1cccc(NC(=S)N(CCN(C)C)C(C)c2ccncc2)c1 (centres undefined),-2%,-9%,1%,1%,-30%,20%
COc1ccc(NC(=O)c2cc3c(=O)n(Cc4ccco4)ccc3nc2C)c(OC)c1,1%,.,1%,-13%,.,.
O=C1C=CC(=O)N1c1ccc(OC(F)F)cc1,0%,4.5µM*,-3%,-7%,6.3µM*,?
O=c1[nH]c(Cc2ccc(F)cc2)nc2scc(-c3ccc(F)cc3)c12,3%,-21%,7%,-4%,?,-79%
COc1ccccc1CCN1COc2c(cc3c(C)c(C)c(=O)oc3c2C)C1,-2%,.,3%,4%,.,.
COc1cccc(CNC(=O)c2ccccc2N)c1,2%,-3%,1%,5.6µM*,-10%,16%
NCCCCCc1nnc(SCC(=O)c2ccc(Cl)cc2)o1,6%,5%,-1%,1%,-19%,50µM*
COc1ccccc1-c1nc2c3ccccc3nc(=S)n2[nH]1,.,1.3µM*,3%,-1%,0.35µM*,45µM*
Cc1[nH]n(-c2ccccc2)c(=O)c1N=Nc1ccccc1O,7%,4.5µM*,0%,.,2µM*,0%
COc1cc(/C=C2/SC(=O)NC2=O)ccc1Oc1ccc([N+](=O)[O-])cc1[N+](=O)[O-],2%,-3%,1%,0%,-28%,50µM*
Clc1cc(Cl)c(Cl)cc1Cl,.,-3%,0%,-3%,12%,.
CC(=O)N(c1ccc2ccccc2c1)C1SC(=O)N(c2cccc(C)c2)C1=O (centres undefined),.,.,0%,3%,.,.
O=C(Nc1cc(-c2nc3ccccc3o2)ccc1Cl)c1ccc(Br)o1,?,.,-1%,-29%,.,.
NC(=O)c1c(NC(NC(=O)c2ccco2)(C(F)(F)F)C(F)(F)F)sc2c1CCCC2,2%,5%,-1%,-8%,10%,22µM*
O=C(/C=C/Nc1ccc(F)cc1F)c1cccs1,0%,2.5µM*,2%,-2%,1.6µM*,?
